About 220 (0.56%) of roughly 39,000 compounds showed activity. The entries come from a sample that favours actives as a whole. Values without a mark were called inactive.

The values that follow come from the supplement of paper PMC9446081.
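Further: Wild-type cells incubated without shaking, value is the mean of two biological replicates.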

This assay relates to Escherichia coli K-12 BW25113. In words: relative growth (OD600 normalised to plate interquartile mean) (fraction); higher = less growth inhibition, active = 0.2 or less. Conditions: 50 µM; LB; incubation time: overnight (16-24 h).
With `COc1ccc(NC(=O)Nc2ccc3c(c2)C(=O)N([C@@H](C)CO)C[C@H](C)[C@H](CN(C)C(=O)Nc2ccc4c(c2)OCO4)OCCCC[C@@H](C)O3)cc1`, the relative growth was 1.04.
Turning to `COC(=O)NN=Cc1c[n+]([O-])c2ccccc2[n+]1[O-]`, the relative growth is 0.574.
For the compound `CN(C)CCC=C1c2ccccc2COc2ccc(CC(=O)O)cc21.Cl`, the relative growth was 0.0442 (active).
Turning to `CC1(C)SC2C(NC(=O)C(N)c3ccccc3)C(=O)N2C1C(=O)[O-].[Na+]` (stereo unspecified), the relative growth was 1.06.
On to `Cc1noc(C)c1NC(=O)Nc1ccc2c(c1)CC(=O)N([C@H](C)CO)C[C@@H](C)[C@H](CN(C)CC1CC1)O2`, for which the relative growth was 1.02.
With `CCOC(=O)c1c(C)cc(O)c(C=O)c1O`, the relative growth is 0.0424 (active).
`C[C@@H]1CN([C@H](C)CO)C(=O)c2cc(NS(=O)(=O)c3ccc(F)cc3)ccc2O[C@@H](C)CCCCO[C@@H]1CN(C)C(=O)C1CCCCC1`: the relative growth is 0.993.
`O=C(NCc1ccccc1)[C@@H]1c2ccccc2C(=O)N(Cc2ccccc2C(F)(F)F)[C@H]1c1ccc(CO)cc1`: the relative growth was 1.
With `C[C@H](CO)N1C[C@H](C)[C@@H](CN(C)Cc2ccc(Oc3ccccc3)cc2)Oc2ccc(NC(=O)C3CC3)cc2C1=O`, the relative growth is 0.915.
Take `COc1ccc(S(=O)(=O)Nc2ccc3c(c2)C(=O)N([C@@H](C)CO)C[C@@H](C)[C@H](CN(C)S(=O)(=O)c2cn(C)cn2)OCCCC[C@H](C)O3)cc1`: the relative growth is 0.989.
For `NC(=O)c1cc[n+](CC2=C(C(=O)[O-])N3C(=O)C(NC(=O)Cc4cccs4)C3SC2)cc1` (stereo unspecified), the relative growth is 0.634.
As for `Cc1ccc(S(=O)(=O)N(C)C[C@@H]2Oc3ccc(NS(=O)(=O)c4ccc(F)cc4)cc3C(=O)N([C@H](C)CO)C[C@@H]2C)cc1`, the relative growth is 1.08.
As for `C[C@@H]1CN([C@H](C)CO)C(=O)c2cc(NS(=O)(=O)c3ccc(F)cc3)ccc2O[C@H]1CN(C)S(=O)(=O)c1cn(C)cn1`, the relative growth was 1.04.
The figure for `C[C@H]1c2cccc(O)c2C(=O)C2=C(O)[C@]3(O)C(=O)[C@@H](C(N)=O)C(=O)[C@@H](N(C)C)[C@@H]3[C@@H](O)[C@@H]21` is 0.0376 (active).
On to `CO[C@@H]1CN(C)C(=O)c2cc(NS(=O)(=O)c3cn(C)cn3)ccc2OC[C@@H](C)N(Cc2cccc(F)c2)C[C@@H]1C`, for which the relative growth is 1.02.
For the compound `CC(=O)Nc1ncc([N+](=O)[O-])s1`, the relative growth was 0.923.
On to `Cc1ccc(S[C@]2(C(=O)NCCN3CCOCC3)CC(=O)N(C(C)C)[C@@H]2c2ccc(CO)cc2)cc1`, for which the relative growth was 1.
As to `CN1CCN(c2cc3c(cc2F)c(=O)c(C(=O)O)cn3-c2ccc(F)cc2)CC1.Cl`, the relative growth is 0.0477 (active).
On to `NC(=O)c1cc[n+](CC2=C(C(=O)[O-])N3C(=O)C(NC(=O)C(c4ccccc4)S(=O)(=O)[O-])C3SC2)cc1.[Na+]` (stereo unspecified), for which the relative growth was 1.08.
`OC[C@H]1O[C@H](n2nnc3ccccc32)[C@@H](O)[C@@H](O)[C@@H]1O`: the relative growth is 0.989.
For the compound `Cc1nnc(SCC2=C(C(=O)[O-])N3C(=O)C(NC(=O)Cn4cnnn4)C3SC2)s1.[Na+]` (stereo unspecified), the relative growth was 0.0433 (active).
The result for `CN(C)c1cc(CNCC(C)(C)C)c(O)c2c1C[C@H]1C[C@H]3[C@H](N(C)C)C(=O)[C@H](C(N)=O)C(=O)[C@@]3(O)C(=O)[C@@H]1C2=O` reads 0.0692 (active); that for `C[C@H]1[C@H](NC(=O)/C(=N\OC(C)(C)C(=O)O)c2csc(N)n2)C(=O)N1S(=O)(=O)O`, 0.0312 (active); that for `C=CC1=C(C(=O)O)N2C(=O)C(NC(=O)C(=NO)c3csc(N)n3)C2SC1` (stereo unspecified), 0.05 (active).
As to `CC1(C)SC2C(NC(=O)C(N)c3ccc(O)cc3)C(=O)N2C1C(=O)O` (stereo unspecified), the relative growth is 1.1.
For `CC(=O)O.N=C(N)NN=Cc1c(Cl)cccc1Cl`, the relative growth is 0.885.
As to `Cn1c(=O)oc2cc(S(=O)(=O)N3CCC[C@H](C(=O)NN4CCOCC4)C3)ccc21`, the relative growth was 0.99.
For `COc1ccc(S(=O)(=O)Nc2cccc3c2O[C@H](CN(C)S(=O)(=O)c2cn(C)cn2)[C@@H](C)CN([C@H](C)CO)C3=O)cc1`, the relative growth is 1.01.
The result for `Cc1cc(C)n(CCNC(=O)[C@H]2CCCN(c3cccc4c3C(=O)N(Cc3ccc5c(c3)OCO5)C4=O)C2)n1` reads 0.993; that for `O=C1C[C@]2(c3ccc([N+](=O)[O-])cc3)C(=O)N(C3CC3)c3cc(CO)ccc3[C@H]2N1CC12CC3CC(CC(C3)C1)C2`, 1.01.
Take `CN1C(=O)c2cc(NC(=O)c3cccs3)ccc2OC[C@H]2O[C@H](CC(=O)NCC(F)(F)F)CC[C@H]21`: the relative growth is 1.
For `C[C@@H]1CN([C@@H](C)CO)C(=O)c2cc(C#Cc3ccc(F)cc3)cnc2O[C@@H]1CN(C)Cc1ccccn1`, the relative growth is 0.995.
With `C[C@@H]1CN([C@@H](C)CO)C(=O)c2cc(NC(=O)Nc3ccc4c(c3)OCO4)ccc2O[C@@H](C)CCCCO[C@@H]1CN(C)C(=O)NC1CCCCC1`, the relative growth is 1.04.
As to `C[C@@H]1CN([C@@H](C)CO)C(=O)c2cc(-c3cccc(C(=O)N(C)C)c3)cnc2O[C@H]1CN(C)C(=O)Cc1ccccn1`, the relative growth is 0.986.
Turning to `Cn1c(=O)cnn(CCCCN2CCN(c3ncccn3)CC2)c1=O`, the relative growth was 0.987.
In the case of `Cc1noc(C)c1S(=O)(=O)Nc1ccc2c(c1)CC(=O)N([C@H](C)CO)C[C@@H](C)[C@H](CN(C)Cc1ccncc1)O2`, the relative growth is 0.995.
For `COc1ccc(NC(=O)N(C)C[C@@H]2OCCCC[C@H](C)Oc3ccc(NS(=O)(=O)c4cccs4)cc3C(=O)N([C@H](C)CO)C[C@H]2C)cc1`, the relative growth is 0.941.
For `COc1ccc(S(=O)(=O)N(C)C[C@H]2Oc3ccc(NS(=O)(=O)c4ccc(F)cc4)cc3C(=O)N([C@H](C)CO)C[C@H]2C)cc1`, the relative growth was 1.02.
Take `C=CCC[C@@H](Cc1ccc(F)cc1)C(=O)OC[C@@H](Cc1c[nH]c2ccccc12)NC(=O)[C@@H](CC=C)CC(=O)N(CCO)Cc1ccccc1`: the relative growth is 1.1.
For the compound `Cc1n[nH]c(=S)n1N`, the relative growth is 0.968.
Regarding `C[C@@H]1CN([C@H](C)CO)C(=O)c2cc(NS(=O)(=O)c3cccs3)ccc2O[C@H]1CN(C)Cc1ccc(Cl)c(Cl)c1`, the relative growth was 0.994.
The figure for `CN(C)[C@@H]1C(=O)[C@@H](C(N)=O)C(=O)[C@@]2(O)C(=O)[C@@H]3C(=O)c4c(O)c(NC(=O)CN5CCCC5)cc(F)c4C[C@H]3C[C@@H]12` is 0.0357 (active); for `CC(=CC(=O)OCCCCCCCCC(=O)O)CC1OCC(CC2OC2C(C)C(C)O)C(O)C1O` (stereo unspecified) it is 0.526.
The result for `Cc1nnc(SCC2=C(C(=O)O)N3C(=O)[C@@H](NC(=O)Cn4cnnn4)[C@H]3SC2)s1` reads 0.0386 (active); that for `C/C=C\C1=C(C(=O)O)N2C(=O)[C@H](NC(=O)[C@@H](N)c3ccc(O)cc3)[C@@H]2SC1`, 0.912.
The result for `C[C@@H]1CN([C@@H](C)CO)C(=O)Cc2cc(NS(=O)(=O)c3ccc(F)cc3)ccc2O[C@@H]1CN(C)S(C)(=O)=O` reads 1; that for `C[C@@H]1CCCCO[C@@H](CN(C)C(=O)Nc2ccc3c(c2)OCO3)[C@@H](C)CN([C@H](C)CO)C(=O)c2cc(NC(=O)c3ccccc3)ccc2O1`, 1.01; that for `C[C@@H]1CCCCO[C@H](CN(C)C(=O)Nc2ccccc2)[C@H](C)CN([C@@H](C)CO)C(=O)c2cc(NC(=O)c3ccccc3)ccc2O1`, 0.982.
As for `CCOC(=O)Cn1cc(F)c(=O)[nH]c1=O`, the relative growth is 1.06.
For the compound `CO[C@H]1CN(C)C(=O)c2cc(NC(C)=O)ccc2OC[C@@H](C)N(S(=O)(=O)c2cn(C)cn2)C[C@@H]1C`, the relative growth was 1.01.
Take `Cc1nnsc1-c1onc(C)c1C(N)=O`: the relative growth was 0.866.
Regarding `C[C@@H]1CN([C@H](C)CO)C(=O)c2ccccc2-c2ccccc2CO[C@@H]1CN(C)S(=O)(=O)c1cn(C)cn1`, the relative growth was 0.997.
In the case of `COc1oc(C(=O)NC2CCCCC2)c(-c2ccc(Cl)cc2)c1S(=O)(=O)c1cccc(Cl)c1`, the relative growth was 0.914.
The figure for `COc1ccc(CN(C)C[C@H]2OCCCC[C@H](C)Oc3ccc(NS(=O)(=O)c4ccc(C)cc4)cc3C(=O)N([C@@H](C)CO)C[C@@H]2C)cc1` is 0.982.
In the case of `O=[N+]([O-])c1ccc(O)c2ncccc12`, the relative growth is 0.0542 (active).
The figure for `CN(C)C1C(O)=C(C(N)=O)C(=O)C2(O)C(O)=C3C(=O)c4c(O)cccc4C(C)(O)C3C(O)C12.Cl` (stereo unspecified) is 0.0578 (active); for `CN(C)C1C(O)=C(C(N)=O)C(=O)C2(O)C(O)=C3C(=O)c4c(O)ccc(Cl)c4C(C)(O)C3CC12.Cl` (stereo unspecified) it is 0.0595 (active); for `C[C@H](CO)N1C[C@H](C)[C@H](CN(C)CC2CC2)Oc2ccc(NS(=O)(=O)c3cn(C)cn3)cc2CC1=O` it is 0.99.
`C[C@H]1CN([C@@H](C)CO)C(=O)c2cccc(NC(=O)C3CC3)c2O[C@@H]1CN(C)S(=O)(=O)c1ccc(Cl)cc1`: the relative growth was 1.
With `C[C@@H]1CN([C@@H](C)CO)C(=O)Cc2cc(NC(=O)Cc3cn(C)c4ccccc34)ccc2O[C@H]1CN(C)Cc1ccc(C(F)(F)F)cc1`, the relative growth was 1.02.
Regarding `C[C@@H]1CN([C@H](C)CO)C(=O)CCCn2nncc2CO[C@H]1CN(C)S(=O)(=O)c1ccc(-c2ccccc2)cc1`, the relative growth is 0.979.
